Experimental findings from ChEMBL document CHEMBL4513216, “Probing the Open Global Health Chemical Diversity Library for Multistage-Active Starting Points for Next-Generation Antimalarials” (ACS Infect Dis, 2020) are described below.

In all, about 69,000 compounds went through this assay and about 8,600 (12%) showed an effect of 50% or more. This is one part of a sample in which strong results are shown more often than they occur.

In this test the test system is Plasmodium berghei. The test is described as follows: Screen against P. berghei liver stage (PbLuc), transformed with Luciferase, at 10uM. In kind it is functional, HepG2. To be noted: tested at 10 uM.
As to `O=C(O)[C@@H]1OCC(=O)N(Cc2cccc(Cl)c2)[C@@H]1c1ccccc1`, the INHIBITION was -25.3%.

Regarding `Cc1cc(C)c2cc(C(=O)N3CCNC(=O)C3)[nH]c2c1`, the INHIBITION amounted to 14.3%.

For `Cc1ccsc1CN(C)Cn1nccc1-c1cccnc1`, the INHIBITION is recorded as 5.79%. With `CCN1CCC2(CCC(=O)N2Cc2cccc(C)n2)CC1` the figure was -6.77%; with `CNC(=O)[C@H]1C[C@H]2CN(Cc3cccc(C)c3)C[C@@H]1O2`, 57.3%. As to `Oc1cc(C2CCNCC2)nc(-c2ccsc2)n1`, the INHIBITION was -33.6%. With `C[C@@]1(O)CCN(C2CCOCC2)C[C@H]1n1ccc(=O)[nH]c1=O` the figure was 10.95%; with `Cc1ccc(N2C[C@@H]3CN(C(=O)NC4CCCC4)C[C@]3(C(=O)O)C2)nn1`, 56.6%. With `COc1cccc(C2CCN2C(=O)c2cnccn2)c1` (stereo not given) the figure was -3.81%. With `O=C(c1ccco1)N1C[C@H]2CCCN(Cc3ccc(F)cc3)[C@H]2C1` the figure was 29.4%.

Regarding `Cn1nccc1-c1ccc2nc(C3CCN(CCO)CC3)nn2c1`, the INHIBITION came out at 33.4%. Regarding `O=C(Cn1cc(-n2cccc2)cn1)NCC1CCC1`, the INHIBITION stood at 55.6%. With `Cn1cc(C(=O)NCc2ccc(N3CCCC3)nc2)ccc1=O` the figure was 35.9%.

`O=C(N1CCCO1)[C@@]12CCO[C@@H]1CCN(Cc1cccnc1)C2`: the INHIBITION worked out at 17.4%. With `CN(Cc1cccc(C(N)=O)c1)c1ncc(C#N)cc1Cl` the figure was 61.1%.

For `O=C(Cn1cccn1)NCC1CCCN(Cc2ccccc2)C1` (stereo not given), the INHIBITION is given as 13.7%. With `CC(=O)c1c(F)cccc1NCC(O)C1CC1` (stereo not given) the figure was 26%; with `CC(C)(C)NC(=O)C1CSCN1S(=O)(=O)c1ccccc1F` (stereo not given), 32.7%.

Regarding `CCn1cnnc1CCNCc1c[nH]nc1-c1ccc(F)cc1`, the INHIBITION is -5.94%. With `CCc1nnc(CNC2CCCN(Cc3noc(C4CC4)n3)C2)o1` (stereo not given) the figure was -16%; with `N#Cc1ccccc1CN1CCC(c2nccn2CC(N)=O)CC1`, -15.3%.

For `CS(=O)(=O)N1CCCC12CCCN(C(=O)c1ccc[nH]1)C2` (stereo not given), the INHIBITION is given as -24.8%. In the case of `CSc1ccc(-c2nc(CN3C[C@@H](C)NC[C@@H]3C)c(C)o2)cc1`, the INHIBITION is reported as 24%. With `N#Cc1cc2c(=O)n(CC(O)Cc3ccccc3)ccc2[nH]c1=O` (stereo not given) the figure was 25.9%; with `Cc1ccsc1C(=O)N1C[C@@H]2CN(Cc3ccoc3)CCO[C@@H]2C1`, 2.27%; with `O=C(CN1CCCC(c2ccn[nH]2)C1)Nc1nc2c(s1)CCCC2` (stereo not given), 86.9%.

As for `O=C(O)CCCC(=O)Nc1cnn(COc2ccc(F)cc2Cl)c1`, the INHIBITION is 4.52%. On to `Cc1nc(CN(C)C2CCN(Cc3c(C)noc3C)C2)no1` (stereo not given), for which the INHIBITION turned out to be 21.5%. Take `CCOc1ccccc1OC1CCN(C(=O)c2cnns2)CC1`: the INHIBITION came out at 44.1%. With `COCc1nc2cc(NCc3ccc(CO)o3)ccc2o1` the figure was 90.2%; with `COc1ccc(CN2CCn3cc(CN4CCCCC4)nc3C2)cc1`, 0.79%; with `COCCn1ccc(NC(=O)CNC(=O)CC(C)(C)C)n1`, 34.9%. In the case of `Cc1cc(F)ccc1N1CCC(N2C[C@@H](C)[C@@](C)(O)C2)CC1`, the INHIBITION was found to be 54.4%. With `CC(C)N1CCCn2nc(C(=O)NCCc3ccccn3)cc2C1` the figure was 57.2%; with `CCc1cnc(N2CC[C@H]3[C@H]2CC(=O)N3c2cccnc2)nc1`, -34.7%.

Consider `CN(C)C[C@@H]1CN(C(=O)c2cc(-c3ccccc3)n[nH]2)C[C@@H]1CO`, for which the INHIBITION was found to be 43.9%.

Regarding `CC(C(=O)N1CCCN(Cc2cnn(C(C)C)c2)CC1)n1ccnc1` (stereo not given), the INHIBITION came out at 48.1%.

For the molecule `COc1cc(CN2CCn3c(CO)nnc3C2)ccc1OC(C)C`, the INHIBITION was 35.2%. Turning to `CCOc1c(Br)cc(CNC(C)c2nnc3n2CCC3)cc1OC` (stereo not given), the INHIBITION was 50.8%. In the case of `CCCOCCn1ncc(N2CCCC2)cc1=O`, the INHIBITION is -49.2%. With `CC(=O)N1CCOCC2(CN(Cc3ccc(C)o3)CCO2)C1` (stereo not given) the figure was 26.7%; with `O=C(CCCNCc1ccccc1)N1CCCn2cncc2C1`, 30.9%. With `CC(C)c1n[nH]c(C(=O)Nc2ccccn2)c1Br` the figure was 67.4%. With `O=C(C1=CCCC1)N1CCC[C@]2(C[C@@H](Oc3ncccc3F)CO2)C1` the figure was 23.5%. As for `CCCn1ncc(C(=O)NC2CCN(CC3CCCO3)CC2)c1C` (stereo not given), the INHIBITION is on record as 34.4%. With `Cc1nn(CCC(=O)N2CCN(Cc3cnn(C)c3C)CC2)c(C)c1Br`, the INHIBITION is reported as 43.4%. With `COCCCC(=O)NS(=O)(=O)c1ccc2c(c1)OCCCO2` the figure was 38.6%. With `Cc1nnc(NCc2cccc(OCc3ccccn3)c2)c(C#N)c1C` the figure was 40.1%. With `Cn1cc(CCNC(=O)N2CCCC(c3nncn3C)C2)cn1` (stereo not given) the figure was -18%; with `O=C(NCCn1ccc(-c2ccccn2)n1)C1CC1`, -30%.

As to `Cc1cc(C[C@@H]2COC[C@H]2NCc2ccc(C(F)(F)F)cc2)on1`, the INHIBITION came out at 31.6%. With `Cc1cc(C(=O)N2CCCC2c2nc(O)cc(C(C)C)n2)on1` (stereo not given) the figure was 51.5%; with `O=C(Nc1cccc(F)c1)NC1CCN(Cc2ccncc2)CC1`, 45.4%. With `Cc1csc(C(C)(C)NCC(=O)N(C)Cc2ccc(C)o2)n1` the figure was 11.3%; with `Cc1nnc(CN2CCCC2c2ccsc2)o1` (stereo not given), 53.9%. For the molecule `CCN(CC)S(=O)(=O)NC1CCN(c2ccc(OC)cc2)CC1`, the INHIBITION was 12.8%. With `Cc1nc(CO[C@@H]2CN(Cc3cccs3)[C@@H]3COC[C@@H]32)cs1` the figure was -33.3%; with `CCN1CCN(C2CCN(CC(=O)NCC(F)(F)F)CC2)C1=O`, -3.2%; with `CCc1c(C)nc(-n2nc(-c3cccs3)cc2N)[nH]c1=O`, -90.8%. With `CC(C)(C)n1ncc2c(=O)n(CC(=O)NCc3ccco3)cnc21` the figure was -28.5%; with `Cn1c(=O)[nH]c(=O)n2c(CC(=O)Nc3ccc(Cl)c(Cl)c3)cnc12`, 20.1%. With `CCn1cc(CN(C)C(=O)c2cccc(CCC(C)(C)O)c2)cn1` the figure was 7.11%; with `CN1CCN([C@H]2CCN(C(=O)c3nn(C)cc3Cl)C[C@H]2CCCO)CC1`, 8.7%. On to `O=C(Nc1cccc(N2CCCC2)c1)N[C@H](CCO)c1ccccc1`, for which the INHIBITION was 19.8%. With `COc1ccc(CSc2nnc(N)n2C2CC2)cc1F` the figure was -16.3%; with `Cc1nc(CN2CCCC(NCc3ccsc3)C2)no1` (stereo not given), 20.1%. With `CN(C)CC(=O)N1CCC2(CC1)COC(COc1ccccn1)C2` (stereo not given) the figure was 35.3%; with `CCC[C@H]1CN(CCS(C)(=O)=O)C[C@@H]1NC(=O)c1ccccn1`, 26.6%; with `COc1cccc(COCC(=O)NC(C)c2nnc3n2CCC3)c1` (stereo not given), -0.613%. `O=C([C@@H]1COC[C@H]2CN(C3CCCCC3)C[C@H]21)N1CCOCC1`: the INHIBITION amounted to 7.7%. For `CCCN1CCc2c(C(=O)N(C)Cc3ccccn3)nn(C)c2C1`, the INHIBITION is 55.6%. `c1cnc(-c2nc(CN3CCCC(Cn4cncn4)C3)cs2)nc1` (stereo not given): the INHIBITION came to 15.6%. On to `CCOc1ncnc2c1CCN(Cc1cccs1)CC2`, for which the INHIBITION was 36.2%.

Regarding `CN(C)S(=O)(=O)N1CCCC(c2cccc(Cc3ccc(Cl)cc3)n2)C1` (stereo not given), the INHIBITION was 82.7%. With `CC(=O)N1CC(=O)N(c2ccccc2)CC12CCN(Cc1nccs1)C2` (stereo not given) the figure was -0.912%; with `CCn1ncc(-c2cc(C(F)(F)F)nc(N3CCC(N)CC3)n2)c1C`, -1.84%.

`CCc1cc(NCc2ccc(-n3cncn3)c(C)c2)n(C)n1`: the INHIBITION is 79.5%. For the molecule `CN(C)C(=O)Cn1c2c(ccc1=O)CC(NCc1ccoc1)CC2` (stereo not given), the INHIBITION is on record as 8.31%.

In the case of `Cn1ncc2c(NC3CCSC3)nc(-c3ccncc3)nc21` (stereo not given), the INHIBITION worked out at 61.6%.

For the molecule `CCCn1cc2c(C(F)F)cc(SCC(=O)O)nc2n1`, the INHIBITION came out at 32.3%. Consider `CN1CCN(C2CCN(CCOc3cccc(F)c3)CC2)C1=O`, for which the INHIBITION came to 5.9%. With `CCOC(=O)C1(Cc2ccccc2)CCCN(Cc2nccn2CC)C1` (stereo not given) the figure was 35.4%. For `Cc1cnc(N2CCc3c(c(COc4cncnc4)nn3C)C2)nc1`, the INHIBITION is on record as 53.9%. As to `COc1ccc2c(c1)CC(NCc1cccc(NC(C)=O)c1)CC2` (stereo not given), the INHIBITION stood at 59.1%. As for `Cc1c(C(C)N)cnn1-c1ccccn1` (stereo not given), the INHIBITION was -12.1%. As for `Cc1noc(CN(Cc2ccco2)Cc2cccc3c2OCO3)n1`, the INHIBITION turned out to be 30.3%. As to `CC(c1ccccc1)n1cc2nc(N(C)C)[nH]cc-2c1=O` (stereo not given), the INHIBITION is 15.7%.

Regarding `COCC(=O)Nc1ccc(-c2noc([C@@H]3CCCN3C(C)C)n2)cn1`, the INHIBITION is on record as 35.8%.

As for `CCc1nnc(Nc2cc(C)nc(C3CCN(c4ncccn4)C3)n2)s1` (stereo not given), the INHIBITION was -11.4%. Consider `CCNC(=O)[C@@H]1C[C@@H](NC(=O)c2cc(C)on2)CN1Cc1ccccn1`, for which the INHIBITION amounted to 54.8%.

Consider `O=C(CCO)N1CCC2(CCc3ccc(-c4ccoc4)cc32)CC1`, for which the INHIBITION was found to be 0.923%. With `CN1CCN(CC2CC2)C(=O)C12CCN(C(=O)c1ccnnc1)CC2` the figure was 5.63%; with `CN(C(=O)Cc1ccc(NC(=O)NC2CC2)cc1)c1ccccc1`, 8.845%; with `Cc1cc(NCc2ccc(S(N)(=O)=O)cc2)nc(C)n1`, 41.5%.

Regarding `Cn1nc(CN2CCCCC2)c2c1CN(Cc1ccoc1)C2`, the INHIBITION is recorded as 11.3%.

Turning to `CC(C)(C)C(=O)CN1Cc2ccccc2NCCC1=O`, the INHIBITION worked out at 10.9%. With `CC(C)c1nn(C)c(N(C)C)c1CNCc1ccc2c(c1)OCO2` the figure was 3.75%; with `Cc1cc(CN2CCN(C(=O)NCc3ccc(C)s3)CC2)no1`, 18.6%; with `Cc1ccccc1CN(Cc1ccncc1)CC(C)C`, 21.5%. For `O=C(Cn1cccnc1=O)NC(Cc1ccsc1)c1ccccn1` (stereo not given), the INHIBITION is listed as 41.5%. With `CC1(c2[nH]ncc2C(N)=O)CCN(S(=O)(=O)c2ccccc2)CC1` the figure was 11.1%. Take `Cn1cc(CC2CCN(C(=O)NCc3cccc(C#N)c3)C2)cn1` (stereo not given): the INHIBITION came to 8.55%. With `CCCc1nc(N2CC[C@@H](c3ccc4c(c3)OCO4)[C@H](O)C2)no1` the figure was 19.4%; with `CN(C)CCN(CC1CCCO1)S(=O)(=O)NCc1ccccc1` (stereo not given), 19.4%. With `CSCc1cc(F)ccc1CNC(=O)N1CCOCC1` the figure was 13.1%.
